Reference: PubChem BioAssay (NCATS)
Where “and” joins values, the source holds several entries; their conditions need not be identical. Identical values can stand only once. Results filed as inconclusive are left out. Some compounds were tested as several samples or in several runs, with calls that do not always agree. Calls of active or inactive are those of the source. Calls follow the shape of the dose curve; as a rule, active = well fitted curve in the direction sought with a large enough effect; inconclusive = small, poorly fitted or top-dose-only effect, or another doubt; inactive = no such curve, though single readings can be large; an effect the other way counts as inactive or inconclusive.

What was measured:
[1] = Viability qHTS for spleen associated tyrosine kinase inhibitor (SYKi) naive MV4-11 cells (AID 1963823); also: nearly all actives have a fitted effect of over 40% in size
Outline: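 Read-out: CellTiter-Glo luminescence. Exposure: 72 hr, 37 C, 5% CO2, 95% humidity. Cells: MV4-11 without SYK inhibitor history, 500/well, qHTS format.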

[2] = Viability qHTS for spleen associated tyrosine kinase inhibitor (SYKi) drug resistant MV4-11 cells (AID 1963824); also: nearly all actives have a fitted effect of over 35% in size
Outline: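 CellTiter-Glo luminescence, read 10 min after reagent addition, reports viability after a 72 hr compound exposure. Cells are an MV4-11 line made resistant to SYK inhibition, seeded at 500 per well onto compound-containing plates.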

[3] = Cellular viability qHTS for adrenocortical cancer (ACC) cell line SW-13 (AID 1963989); conditions: SW-13 ACC cells viability, CellTiter-Glo, 48 h; activity (max response): stronger effect = lower value; also: nearly all actives have a fitted effect of over 65% in size;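 as to activity (max response): cells grown in serum-free medium with ITS supplement; % is scaled to controls: 0 for no effect and ±100 for the full control effect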
Outline: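 IC50 and maximal-response values come from four-parameter logistic fits of titration data. SW-13 cells in serum-free medium received compounds (up to 46 uM final) for 48 h before CellTiter-Glo luminescence.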

[4] = Cellular viability qHTS for adrenocortical cancer (ACC) cell line NCI-H295R (AID 1963990); also: nearly all actives have a fitted effect of over 60% in size
Outline: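 Adrenocortical carcinoma cells, suspended at 300 000 cells/mL in serum-free DMEM plus ITS, rested overnight before pin transfer of compound. After two days' incubation, ATP-dependent luminescence was recorded and curve-fitted.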
Potency is read from the fitted curve at half-maximal effect.

CNC[C@H](O)[C@@H](O)[C@H](O)[C@H](O)CO
Potency [1]: inactive
Potency [2]: inactive
activity (max response) [3]: 1.47% (inactive)
Potency [4]: inactive

COC1=C(OC)C(=O)C(C/C=C(\C)CC/C=C(\C)CC/C=C(\C)CC/C=C(/C)CC/C=C(\C)CC/C=C(\C)CC/C=C(\C)CC/C=C(\C)CC/C=C(\C)CCC=C(C)C)=C(C)C1=O
Potency [1]: inactive
Potency [2]: inactive
activity (max response) [3]: 3.03% (inactive)
Potency [4]: inactive

Cc1cc(N2CCOCC2)ccc1Nc1nc(NC2CCCCC2)c2[nH]cnc2n1
Potency [1]: 0.833 µM (active)
Potency [2]: 0.461 µM (active)
Potency [3]: 25.1 µM (active)
Potency [4]: 28.2 µM (active)

CC(C)=CCC[C@](C)(O[C@@H]1O[C@H](CO[C@@H]2O[C@H](CO)[C@@H](O)[C@H](O)[C@H]2O)[C@@H](O)[C@H](O)[C@H]1O)[C@H]1CC[C@]2(C)[C@@H]1[C@H](O)C[C@@H]1[C@@]3(C)CC[C@H](O[C@@H]4O[C@H](CO)[C@@H](O)[C@H](O)[C@H]4O[C@@H]4O[C@H](CO)[C@@H](O)[C@H](O)[C@H]4O)C(C)(C)[C@@H]3CC[C@]12C
Potency [1]: inactive
Potency [2]: inactive
activity (max response) [3]: -6.63% (inactive)
Potency [4]: inactive

COc1cc(OC)c(/C=C/S(=O)(=O)Cc2ccc(OC)c(NCC(=O)O)c2)c(OC)c1
Potency [1]: 92 nM (active) and 105 nM (active)
Potency [2]: 51.7 nM (active) and 118 nM (active)
Potency [3]: 0.02 µM (active)
Potency [4]: 0.0224 µM (active)

COc1ccc(/C=C\c2cc(OC)c(OC)c(OC)c2)cc1O
Potency [1]: 0.0053 µM (active)
Potency [2]: 0.0047 µM (active)
Potency [3]: 0.01 µM (active)
Potency [4]: 0.0089 µM (active)

N[C@H](C(=O)O)c1ccc(O)cc1
Potency [1]: inactive
Potency [2]: inactive
activity (max response) [3]: 5.01% (inactive)
Potency [4]: inactive

CCCCC1(COC(=O)CCC(=O)O)C(=O)N(c2ccccc2)N(c2ccccc2)C1=O
Potency [1]: inactive
Potency [2]: inactive
activity (max response) [3]: 6.69% (inactive)
Potency [4]: inactive

CCNCCc1ccc(CN(CC)c2cc(OC)ccc2[C@@H]2CCc3cc(O)ccc3C2)cc1
Potency [1]: 2.35 µM (active)
Potency [2]: 2.95 µM (active)
Potency [3]: 6.31 µM (active)
Potency [4]: 3.98 µM (active)

C#C[C@]1(O)CC[C@H]2[C@@H]3[C@H](C)CC4=C(CCC(=O)C4)[C@H]3CC[C@@]21C
Potency [1]: inactive
Potency [2]: 18.6 µM (active)
activity (max response) [3]: -17.1% (inactive)
Potency [4]: inactive

CCOC(=O)C(=O)CCCCCCl
Potency [1]: inactive
Potency [2]: inactive
activity (max response) [3]: 1.38% (inactive)
Potency [4]: inactive

CC(C)(C)C(O)/C=C/c1ccc2c(c1)OCO2 (configuration not stated)
Potency [1]: inactive
Potency [2]: inactive
activity (max response) [3]: -8.69% (inactive)
Potency [4]: inactive

CO[C@@]12[C@H](COC(N)=O)C3=C(C(=O)C(C)=C(N)C3=O)N1C[C@@H]1N[C@@H]12
Potency [1]: 119 nM (active) and 118 nM (active)
Potency [2]: 0.0742 µM (active)
activity (max response) [3]: 9.06% (inactive) and -27.8% (inactive)
Potency [4]: inactive

O=Cc1ccc(O)c(O)c1O
Potency [1]: inactive
Potency [2]: inactive
activity (max response) [3]: -7.42% (inactive)
Potency [4]: 18.4 µM (active)

COc1ccc(S(=O)(=O)Nc2nnc(CC(C)C)s2)cc1
Potency [1]: inactive
Potency [2]: inactive
activity (max response) [3]: -5.12% (inactive)
Potency [4]: inactive

C[C@]12CCCN1CC1=NNC(=O)c3cc(F)cc4[nH]c2c1c34
Potency [1]: 2.63 µM (active)
Potency [2]: 6.61 µM (active)
activity (max response) [3]: -23.5% (inactive)
Potency [4]: inactive

COC(C)(C)CCn1nc(Nc2c(C)cccc2C)c2cnc(Nc3ccc(OCCN4CCCC4)c(F)c3)nc21
Potency [1]: 731 nM (active) and 742 nM (active)
Potency [2]: 1.03 µM (active) and 1.66 µM (active)
Potency [3]: 2.82 µM (active)
Potency [4]: 3.98 µM (active)

C=CC(=O)N1CCC[C@@H](n2nc(-c3ccc(Oc4ccccc4)cc3)c3c(N)ncnc32)C1
Potency [1]: 1.64 µM (active) and 662 nM (active)
Potency [2]: 1.3 µM (active) and 1.18 µM (active)
activity (max response) [3]: 5.79% (inactive)
Potency [4]: inactive

CCN(CC)CCNc1ccc(C)c2sc3ccccc3c(=O)c12
Potency [1]: 5.25 µM (active)
Potency [2]: 7.42 µM (active)
Potency [3]: 25.1 µM (active)
Potency [4]: 15.8 µM (active)

CCN1CCN(C(=O)N[C@@H](C(=O)N[C@@H]2C(=O)N3[C@@H]2SC(C)(C)[C@H]3C(=O)O)c2ccccc2)C(=O)C1=O
Potency [1]: inactive
Potency [2]: inactive
activity (max response) [3]: 12.1% (inactive)
Potency [4]: inactive

C=CCNC1=C2CC(C)CC(OC)C(O)C(C)/C=C(\C)C(OC(N)=O)C(OC)/C=C/C=C(\C)C(=O)NC(=CC1=O)C2=O (configuration not stated)
Potency [1]: 0.0934 µM (active)
Potency [2]: 0.332 µM (active)
Potency [3]: 3.16 µM (active)
Potency [4]: 10 µM (active)

CC(=O)O[C@H]1CC[C@@]2(C)C(=CC[C@@H]3[C@@H]2CC[C@]2(C)C(C(C)=O)=CC[C@@H]32)C1
Potency [1]: inactive
Potency [2]: inactive
activity (max response) [3]: 8.77% (inactive)
Potency [4]: inactive

CCCN1CCCC[C@H]1C(=O)Nc1c(C)cccc1C
Potency [1]: inactive
Potency [2]: inactive
activity (max response) [3]: 4.43% (inactive)
Potency [4]: inactive

COc1ccc(S(=O)(=O)N(C(C)=O)c2ccccc2/C=C/c2cc[n+]([O-])cc2)cc1
Potency [1]: 0.934 µM (active)
Potency [2]: 0.833 µM (active)
Potency [3]: 1.12 µM (active)
Potency [4]: 1.41 µM (active)

Oc1ccccc1
Potency [1]: inactive
Potency [2]: inactive
activity (max response) [3]: 8.68% (inactive)
Potency [4]: inactive

O=C(O)CCC(=O)c1ccc(-c2ccccc2)cc1
Potency [1]: inactive
Potency [2]: inactive
activity (max response) [3]: 23% (inactive)
Potency [4]: inactive

C=CC(=O)Nc1ccc2ncnc(Nc3cccc(Br)c3)c2c1
Potency [1]: 2.59 µM (active)
Potency [2]: 2.31 µM (active)
Potency [3]: 1.26 µM (active)
Potency [4]: 4.47 µM (active)

C[C@@H](Nc1ncnc2[nH]c(-c3ccc(O)cc3)cc12)c1ccccc1
Potency [1]: 4.11 µM (active) and 7.42 µM (active)
Potency [2]: 5.17 µM (active) and 10.5 µM (active)
Potency [3]: 3.98 µM (active)
Potency [4]: 11.2 µM (active)

O=C(NCc1cccc(O)c1)Nc1nc(-c2ccncc2)cs1
Potency [1]: 10.3 µM (active)
Potency [2]: 16.4 µM (active)
activity (max response) [3]: -22.1% (inactive)
Potency [4]: inactive

CC1(C)CN(C(=O)c2ccc(-c3cccc4nc(NC(=O)C5CC5)nn34)cc2)C1
Potency [1]: 6.61 µM (active)
Potency [2]: 16.4 µM (active)
activity (max response) [3]: 2.66% (inactive)
Potency [4]: inactive

CCC(C)(CN(C)C)OC(=O)c1ccccc1 (configuration not stated)
Potency [1]: inactive
Potency [2]: inactive
activity (max response) [3]: -1.44% (inactive)
Potency [4]: inactive

CC(C)c1c(C(=O)Nc2ccccc2)c(-c2ccccc2)c(-c2ccc(F)cc2)n1CC[C@@H](O)C[C@@H](O)CC(=O)O
Potency [1]: 2.99 µM (active) and 1.93 µM (active) and 1.82 µM (active)
Potency [2]: 2.11 µM (active) and 1.09 µM (active) and 910 nM (active)
activity (max response) [3]: -20.9% (inactive) and -15.4% (inactive)
Potency [4]: inactive

Nc1ccc([N+](=O)[O-])c(C(F)(F)F)c1
Potency [1]: inactive
Potency [2]: inactive
activity (max response) [3]: 0.003% (inactive)
Potency [4]: inactive

CCCCc1nc2cc(/C=C/C(=O)NO)ccc2n1CCN(CC)CC
Potency [1]: 411 nM (active) and 525 nM (active)
Potency [2]: 291 nM (active) and 468 nM (active)
Potency [3]: 2 µM (active)
Potency [4]: 0.708 µM (active)

CCC1Nc2cc(Cl)c(S(N)(=O)=O)cc2S(=O)(=O)N1 (configuration not stated)
Potency [1]: inactive
Potency [2]: inactive
activity (max response) [3]: 2.08% (inactive)
Potency [4]: inactive

CC(=O)O[C@]1(C(C)=O)CC[C@H]2[C@@H]3C=C(C)C4=CC(=O)CC[C@]4(C)[C@H]3CC[C@@]21C
Potency [1]: inactive and 16.6 µM (active)
Potency [2]: 14.8 µM (active)
activity (max response) [3]: 8.88% (inactive) and -22.2% (inactive)
Potency [4]: inactive

CC(C)c1cc(CNc2nc(Nc3cc(C4CC4)[nH]n3)cc(N3CCN(C)CC3)n2)on1
Potency [1]: 0.0259 µM (active)
Potency [2]: 0.0231 µM (active)
Potency [3]: 3.98 µM (active)
Potency [4]: 1.58 µM (active)

CCC1NC(=O)c2cc(S(N)(=O)=O)c(Cl)cc2N1 (configuration not stated)
Potency [1]: inactive
Potency [2]: inactive
activity (max response) [3]: 11.8% (inactive)
Potency [4]: inactive

CC(C)Nc1cccnc1N1CCN(C(=O)c2cc3cc(NS(C)(=O)=O)ccc3[nH]2)CC1
Potency [1]: inactive
Potency [2]: inactive
activity (max response) [3]: -10.3% (inactive)
Potency [4]: inactive

CC(=O)[C@]1(N)Cc2c(O)c3c(c(O)c2[C@@H](O[C@H]2C[C@H](O)[C@H](O)CO2)C1)C(=O)c1ccccc1C3=O
Potency [1]: 5.9 µM (active)
Potency [2]: 4.68 µM (active)
activity (max response) [3]: -6.73% (inactive)
Potency [4]: inactive

C[C@]12CC[C@@H]3c4ccc(O)cc4CC[C@H]3[C@@H]1CC[C@@H]2OC(=O)CCC1CCCC1
Potency [1]: inactive
Potency [2]: inactive
activity (max response) [3]: 5.6% (inactive)
Potency [4]: inactive

CSc1ccc2c(c1)N(CCC1CCCCN1C)c1ccccc1S2 (configuration not stated)
Potency [1]: 15 µM (active)
Potency [2]: 13.3 µM (active)
Potency [3]: 16.4 µM (active)
Potency [4]: 4.61 µM (active)

COc1cc(C(=S)N2CCOCC2)cc(OC)c1OC
Potency [1]: inactive
Potency [2]: inactive
activity (max response) [3]: 1.86% (inactive)
Potency [4]: inactive

Clc1cc2c(NC3CCCC3)nnc(-c3ccncc3)c2cc1Cl
Potency [1]: inactive and 18.6 µM (active)
Potency [2]: 13.2 µM (active)
activity (max response) [3]: -2.48% (inactive)
Potency [4]: inactive

C[C@@H](OC[C@@]1(c2ccccc2)CC[C@]2(CCC(=O)N2)CN1)c1cc(C(F)(F)F)cc(C(F)(F)F)c1
Potency [1]: 7.42 µM (active)
Potency [2]: 7.42 µM (active)
Potency [3]: 25.1 µM (active)
Potency [4]: 25.1 µM (active)

CC/C=C(\C(=O)N[C@@H]1C(=O)N2C(C(=O)OCOC(=O)C(C)(C)C)=C(COC(N)=O)CS[C@H]12)c1csc(N)n1
Potency [1]: inactive
Potency [2]: inactive
activity (max response) [3]: 13.8% (inactive)
Potency [4]: inactive

CN1CCC(c2c(O)cc(O)c3c(=O)cc(-c4ccccc4Cl)oc23)C1CO (configuration not stated)
Potency [1]: 0.742 µM (active)
Potency [2]: 0.59 µM (active)
Potency [3]: 3.16 µM (active)
Potency [4]: 3.16 µM (active)

C[C@]12CCC3[C@@H](CC[C@H]4NC(=O)C=C[C@]34C)[C@@H]1CC[C@@H]2C(=O)Nc1cc(C(F)(F)F)ccc1C(F)(F)F (some centres not stated)
Potency [1]: 10.5 µM (active)
Potency [2]: 9.34 µM (active)
activity (max response) [3]: -0.361% (inactive)
Potency [4]: inactive
